# In all, about 2,300 compounds went through this assay and about 430 (19%) were called active.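 The calls were made as follows: active = remaining agonist calcium response no higher than 100% minus 3 SD of agonist-only control wells, with starting fluorescence near control levels; inactive = the rest.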 These entries were drawn from the full list.
# Biological target: Mas-related G-protein coupled receptor member X1 (Homo sapiens) (UniProt Q96LB2)
# Assay: MrgX1 receptor antagonists, duplicate retest, confirmation, HEK293 cells, Fluo-4 calcium flux (AID 602420)
# Details: MrgX1-HEK293, BAM8-22 calcium flux, at 10 µM; stronger effect = lower value
# Mas-related G-protein coupled receptor member X1 (Homo sapiens), sequence (Q96LB2 whole entry, looked up): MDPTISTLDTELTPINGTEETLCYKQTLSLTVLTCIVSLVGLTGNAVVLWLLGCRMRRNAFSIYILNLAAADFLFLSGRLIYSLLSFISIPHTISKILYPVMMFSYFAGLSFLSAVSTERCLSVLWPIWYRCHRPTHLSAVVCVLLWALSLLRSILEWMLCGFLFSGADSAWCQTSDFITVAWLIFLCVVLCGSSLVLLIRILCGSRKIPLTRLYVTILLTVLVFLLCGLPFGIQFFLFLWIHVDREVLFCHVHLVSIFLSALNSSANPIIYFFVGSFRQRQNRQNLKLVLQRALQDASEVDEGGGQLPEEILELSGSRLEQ
row,SMILES,remaining BAM8-22 calcium response % of control (stronger effect = lower value)
1,O=S(=O)(c1ccc2ccccc2c1)N1CCN(S(=O)(=O)N2CCOCC2)CC1,inactive
2,COc1cccc(CNC(=O)C2CCN(S(=O)(=O)c3cccc4cccnc34)CC2)c1,inactive
3,COCC(C)NC(=O)c1ccc(Cl)c(Cl)c1 (stereo unspecified),inactive
4,Clc1ccc(C=NC23CN4CN(CN(C4)C2)C3)cc1,inactive
5,O=C(Nc1ccc(Br)cc1F)C1CC(=O)N(C2CCCCC2)C1 (stereo unspecified),inactive
6,O=C(NC1CCCCC1)C1c2ccccc2C(=O)N1Cc1ccco1 (stereo unspecified),inactive
7,CCOC(=O)CNC(=O)CSc1nc2cccnc2n1CC,inactive
8,O=C(Nc1ccc(Cl)cc1)Nc1ccc(Oc2cccnc2)nc1,80.3% (active)
9,CCCCOC(=O)CNc1nnc(SCC(=O)OCC)[nH]c1=O,70.5% (active)
10,CCOc1cc(-c2conc2N)cc(OCC)c1OCC,inactive
11,O=C(c1cccs1)C1C(c2ccc(Br)cc2)NC(=S)NC1(O)C(F)(F)F (stereo unspecified),inactive
12,O=C(CSc1c2c(nc3ccc(Cl)cc13)CCCC2)NCc1ccco1,inactive
13,O=C(Cc1nc2ccccc2[nH]c1=O)c1ccc(Cl)cc1,64.3% (active)
14,CCN(C(=O)CSc1nnc2ccccn12)C1CCS(=O)(=O)C1 (stereo unspecified),inactive
15,Cc1cc(C)cc(NC(=S)NCCc2c[nH]c3ccccc23)c1,inactive
16,CCS(=O)(=O)c1ccc2c(c1)N(S(=O)(=O)c1ccccc1)CC(C(=O)O)O2 (stereo unspecified),inactive
17,Cc1ccc(CS(=O)(=O)c2ncc(Cl)c(C(=O)Nc3nnc(C)s3)n2)cc1,81.2% (active)
18,CC(=O)N(C1=C(Cl)C(=O)c2ccccc2C1=O)c1ccc(C(=O)O)cc1,inactive
19,CCCCCCCCCCOC(=O)Cn1c(COc2ccc(C)cc2)[n+](C)c2ccccc21,inactive
20,CCC(C)c1ccccc1N1CC(C(=O)N2CCN(S(=O)(=O)c3ccc(F)cc3)CC2)CC1=O (stereo unspecified),84.2% (active)
21,CCOC(=O)c1c(NC(=O)CNC2CCCc3ccccc32)sc(C(N)=O)c1C (stereo unspecified),inactive
22,O=C(C1CCN(S(=O)(=O)c2cnc[nH]2)CC1)N1CCN(Cc2ccc3c(c2)OCO3)CC1,inactive
23,CCOC(=O)Nc1ccc2c(c1)N(C(=O)CCN1CCN(CCO)CC1)c1ccccc1CC2,inactive
24,CCC1CCCCN1CCNC(=O)c1[nH]c(C)c(C(C)=O)c1C (stereo unspecified),inactive

row,SMILES,remaining BAM8-22 calcium response % of control (stronger effect = lower value)
1,O=C(CN1CCN(c2ccccn2)CC1)NC1CCCCC1,inactive
2,CN(CC(=O)Nc1ccccc1Cl)C(=O)COc1cccc2c1OC(C)(C)C2,inactive
3,C=CCNC(=O)c1csc(-c2ccccc2)n1,inactive
4,O=C(CSc1nncn1-c1cccnc1)N1CCOCC1,inactive
5,Cc1nn(-c2ccccc2)c2c1C(c1ccc(F)cc1)C(C#N)=C(N)O2 (stereo unspecified),inactive
6,COCc1nnc(NC(=O)c2ccc3c(c2)OCO3)s1,inactive
7,Cc1ccc(-c2nn(C(C)(C)C)c3ncnc(N)c23)cc1,inactive
8,O=C(CN1CCN(c2ccc(Cl)cc2)CC1)N1CCCC1,inactive
9,COc1ccccc1Oc1nc(-c2cccnc2)nc2ccccc12,inactive
10,O=C(Cc1ccccn1)c1ccc(O)cc1O,77.8% (active)
11,CCOC1CCCCC1NS(=O)(=O)c1ccc(Cl)cc1 (stereo unspecified),inactive
12,Cc1cc(Br)ccc1NC(=O)c1cnc(N2CCN(c3ccccn3)CC2)c2ccccc12,72.4% (active)
13,O=C1CCCc2c1nc(-c1cccc(Cl)c1)n2O,inactive
14,Cc1ccc2nc(-c3ccc(NC(=O)c4cccnc4)cc3)oc2c1,67.5% (active)
15,Cc1cccn2c(=O)c(/C=C3\SC(=S)N(CC(C)C)C3=O)c(NCCCOC(C)C)nc12,63.8% (active)
16,Cc1ccc(Nc2nc(-c3ccc(O)cc3O)cs2)nc1,82.3% (active)
17,CC(=O)N(C)c1ccc(NC(=O)C(F)(F)F)cc1,inactive
18,CCc1nnc(NC(=O)CSc2nc3c(c(=O)n2-c2ccccc2OC)SCC3)s1,inactive
19,S=C(NCc1ccc(Cl)cc1)NC12CC3CC(CC(C3)C1)C2,68.5% (active)
20,O=C(CSc1ncccn1)NC(=O)NCc1ccccc1,inactive
21,c1ccc(-c2[nH]ncc2-c2nc3ccccc3[nH]2)cc1,inactive
22,CCN(CC)CC(=O)Nc1nn(-c2ccccc2)nc1C(N)=O,inactive
23,O=C(Cn1c(-c2cncs2)nc2ccccc21)NC1CCCC1,inactive
24,O=C(O)CSC(NC(=O)c1cccnc1)(C(F)(F)F)C(F)(F)F,inactive

row,SMILES,remaining BAM8-22 calcium response % of control (stronger effect = lower value)
1,COc1ccc(-n2c(SCC(=O)NCc3ccco3)nnc2-c2c[nH]c3ccccc23)cc1,inactive
2,Cc1ccc(C(=O)COC(=O)CCN2C(=O)C3C4CC(C(Br)C4Br)C3C2=O)cc1 (stereo unspecified),inactive
3,COc1cc2c(cc1O)C(SC)=NC(C)(C)C2,85.2% (active)
4,C=CCOc1cccc(C2C(C(=O)c3ccc(C)o3)=C(O)C(=O)N2c2nnc(C)s2)c1 (stereo unspecified),63.9% (active)
5,CC(C)NC(=S)Nc1cccc2cnccc12,82.2% (active)
6,CN(c1cccc(NC(=O)Nc2ccc(Cl)cc2)c1)S(C)(=O)=O,44.9% (active)
7,CCNC(=O)c1c(O)c2cccc3c2n(c1=O)CC3,inactive
8,Cc1ccc2cc(/C=N/Nc3ccc(C(=O)O)cc3)c(Cl)nc2c1,37.2% (active)
9,CCOC(=O)C1=C(O)/C(=C/c2cc(C)n(-c3ccccc3)c2C)N=C1C,inactive
10,COc1ccc(S(=O)(=O)N2CCOCC2)c(C)c1C,inactive
11,Cc1cc(C)n(CCNC(=O)CC2C(=O)NCCN2Cc2ccc(C)o2)n1 (stereo unspecified),inactive
12,COc1ccc(C(=O)CSc2n[nH]c(N)n2)cc1,inactive
13,Cc1nn(-c2ccccc2)c(C)c1NC(=O)COc1ccc(Cl)cc1Cl,inactive
14,Cc1cccc(NC(=O)COc2ccccc2C)n1,inactive
15,CCN(CC)c1ccc(C2C3CCCCC3(O)CCN2CC(=O)Nc2ccccc2)cc1 (stereo unspecified),inactive
16,CCc1cc(=O)oc2cc(C)cc(OCC(=O)N3CCC[C@@H]3C(=O)O)c12,inactive
17,CC(C)(C)n1c(=O)[nH]c2c(c1=O)CCC2,inactive
18,CCOc1ccc(NC(=O)CCNC(=O)c2ccc(Br)cc2)cc1,inactive
19,COCCNC(=O)Nc1ccc2nc(-c3ccco3)c(-c3ccco3)nc2c1,inactive
20,CN(C)CCn1c(=S)[nH]c2ccc(Cl)cc2c1=O,inactive
21,O=C(COC(=O)C1CCN(S(=O)(=O)c2ccc3c(c2)OCCO3)CC1)Nc1ccccc1OC(F)F,inactive
22,C(=N\n1cnnc1)/c1cccnc1,inactive
23,Cc1ccc(C(C(=O)NC2CCCCC2)N(C(=O)c2csnn2)C2CC2)o1 (stereo unspecified),inactive
24,Cc1ccc(Cc2cnc(N)s2)o1,inactive

row,SMILES,remaining BAM8-22 calcium response % of control (stronger effect = lower value)
1,CCOc1ccccc1C1CC(c2ccc(Cl)cc2)Nc2nc(N)nn21 (stereo unspecified),inactive
2,N#CC1=C(N)Oc2c(sc3ccccc23)C1c1ccco1 (stereo unspecified),inactive
3,CCCCC(=O)Nc1ccc2c(c1)C(=O)NC2=O,inactive
4,COc1ccc(S(=O)(=O)N2CCN(C(=O)NC3CCCCC3)CC2)cc1,inactive
5,FC(F)(F)c1cc(-c2cccs2)nc(NCc2ccco2)n1,inactive
6,C=CCSc1nc(Cc2ccc(Cl)cc2)nc2ccccc12,inactive
7,CCc1ccc2nc3sc(C(=O)Nc4nnc(CC)s4)c(N)c3cc2c1,inactive
8,COCCCNC(=O)C1CCN(c2ccc(N3CCOCC3)nn2)CC1,inactive
9,CCOc1ccc(C(=O)NC2CCN(S(=O)(=O)CC)CC2)cc1,inactive
10,COC(=O)c1c(NC(=O)c2c(Cl)cnn2C)sc(C)c1C,inactive
11,Clc1ccc(-c2nc3ccccn3c2CN2CCSCC2)cc1,inactive
12,COc1cc(C2/C(=C(\O)c3ccc4c(c3)CC(C)O4)C(=O)C(=O)N2Cc2ccco2)ccc1O (stereo unspecified),inactive
13,CCOC(=O)C1=C(O)CSC1=Nc1cccc(Cl)c1,inactive
14,O=C1CCCN1CCCNC(=S)Nc1ccc(F)c(Cl)c1,67.5% (active)
15,CCOC(=O)c1c(C)[nH]c(=S)c(C#N)c1-c1ccccc1,inactive
16,Cc1cc(Nc2cc(N3CCN(C)CC3)nc(Sc3ccc(NC(=O)C4CC4)cc3)n2)n[nH]1,84% (active)
17,COc1ccc(C(=O)Nc2c(N)nc(SCC(=O)N3CCC(C)CC3)[nH]c2=O)cc1OC,83.1% (active)
18,CCSc1nsc(NC(=O)Nc2cccc(C(C)=O)c2)n1,inactive
19,CC(C)OCCCNc1ncnc2c1[nH]c1ccc(F)cc12,inactive
20,COc1ccc([N+](=O)[O-])cc1NC(=O)COC(=O)/C=C/c1ccco1,inactive
21,CCOC(=O)c1cn(Cc2cccc(C)c2)nn1,inactive
22,COc1cc(CCC(=O)Nc2ccncc2Cl)cc(OC)c1OC,inactive
23,Cc1nccn1CCC1CCCCN1C(=O)CCc1nnc(-c2ccsc2)o1 (stereo unspecified),inactive
24,CCc1cc2c(SCC(=O)Nc3ncc(Cl)c(C)c3Cl)ncnc2s1,inactive

row,SMILES,remaining BAM8-22 calcium response % of control (stronger effect = lower value)
1,Cc1cc(=O)oc2cc(NC(=O)C3CC(=O)N(Cc4ccccc4)C3)ccc12 (stereo unspecified),inactive
2,O=C(COc1ccc(Cl)cc1)NC(=S)Nc1ccccc1N1CCOCC1,inactive
3,FC(F)Oc1ccc(NC(=S)NCc2ccco2)cc1Cl,inactive
4,CN1C(CC(=O)Nc2ccc(Br)cc2)c2ccccc2CC1(C)C (stereo unspecified),inactive
5,CC(Oc1ccc(F)cc1)C(=O)Nc1ccccc1C(=O)NC1CC1 (stereo unspecified),inactive
6,CCOC(=O)c1c(NC(=O)CSc2cn(CC)c3ccccc23)sc2c1CCC2,85% (active)
7,COC(=O)c1sccc1NS(=O)(=O)c1ccc(F)cc1F,80% (active)
8,CC(=O)Nc1ccc(OC(=O)COc2ccc(Br)cc2)cc1,inactive
9,O=C(c1ccc(O)cc1)c1ccc(C(=O)O)c(C(=O)O)c1,inactive
10,CCOC(=O)Cc1csc(SCc2cc(=O)oc3cc(O)ccc23)n1,85.3% (active)
11,CCCCCCCCCCOC(=O)Cn1c(COc2cccc(OC)c2)[n+](C)c2ccccc21,53.5% (active)
12,Cc1nc(N2CCN(c3ccccn3)CC2)c2c(C)c(C(=O)Nc3ccc(F)c(Cl)c3)sc2n1,70.4% (active)
13,O=C(Nc1ccccc1Cl)N1CCN(c2ccc3nncn3n2)CC1,inactive
14,CC1CCN(S(=O)(=O)c2nnc(NC(=O)COc3ccccc3F)s2)CC1,inactive
15,C=CCNC(=O)c1cc(-c2ccccc2O)on1,84.3% (active)
16,COc1ccc(C(=O)NC2CCCc3c2cnn3-c2cccc(C)c2C)c(OC)n1 (stereo unspecified),28.5% (active)
17,COc1cccc(CCNC(=O)COc2cccc3c2OC(C)(C)C3)c1,inactive
18,O=c1cc(CSc2ccccn2)nc(N2CCN(c3ccccc3)CC2)[nH]1,inactive
19,Cc1cccc(-n2c(Cc3cc(=O)[nH]c(=O)[nH]3)nnc2SC(C)C)c1,inactive
20,Cc1ccc2nc(-c3ccc(NC(=O)CN(C)S(=O)(=O)c4ccccc4)cc3)sc2c1,inactive

# Reference: PubChem BioAssay AID602420 (Johns Hopkins Ion Channel Center, 2012)
